Measurements published in article PMC5540273 (PLoS ONE, 2017).

tested on: RIPK4; details: concentration: 1 μM, replicates: in singlicate; n = 1
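Also: KINOMEscan kinase panel screen.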

Structure (SMILES)	%Inh
Cn1cc(-c2ccc3c(c2)CCN3C(=O)Cc2cccc(Cl)c2)c2c(N)ncnc21 [GSK2606590]	0%
Cc1ccc(S(=O)(=O)Nc2ccc(Nc3nccc(Nc4cccc5[nH]ncc45)n3)cc2)cc1 [GSK581271]	0%
O=C(O)C(F)(F)F.O=C(O)C(F)(F)F.O=c1[nH]ccc2nc(N[C@@H]3CCCNC3)nc(Nc3ccc(S(=O)(=O)N4CCOCC4)cc3)c12 [GSK2177277]	95.9%
C[C@@H](Oc1cc(-n2cnc3cc(-c4ccnc(NCCS(C)(=O)=O)c4)ccc32)sc1C(N)=O)c1ccccc1Cl [GSK907232]	14%
c1ccc(-c2cnc3nccnn23)cc1 [AH20685]	0%
CCCCc1nn2ncccc2c1-c1ccnc(Nc2ccc(N3CCN(C)CC3)cc2)n1 [GW684941]	29%
Cc1occc1-c1ncc(OC[C@@H](N)Cc2c[nH]c3ccccc23)cc1-c1ccc2[nH]nc(C)c2c1.O=C(O)C(F)(F)F [GSK682037]	0%
Oc1cc(Nc2ccnc3cc(I)ccc23)ccc1F [GW552771]	0%
Cc1ccc(C(=O)Nc2ccc(Nc3ccnc4cc(-c5nccs5)ccc34)cc2O)cc1.Cl [GW494702]	13%
c1ccc(-c2n[nH]cc2Nc2ccnc3ccccc23)nc1 [GW694077]	96.4%
C[C@@H]1CC[C@@H](C(=O)Nc2ccccc2)CN1c1cc(-c2ccc3c(N)n[nH]c3c2)nc(N)n1 [GSK2286062]	0%
CN(C)S(=O)(=O)c1cc(-c2ccc3nccc(-c4cccc(S(N)(=O)=O)c4)c3c2)cnc1N [GSK1669921]	9%
CCS(=O)(=O)c1ccc(OC)c(Nc2nccc(-c3c(-c4cccc(NC(=O)c5c(F)cccc5F)c4)nn4ncccc34)n2)c1 [GSK326180]	27%
COc1cccc(C2=C(Nc3ccc(Cl)c(C(=O)O)c3)C(=O)NC2=O)c1 [SB-390769]	7%
COc1cccc(NC(=O)NC2CCN(c3ccnc(Nc4cc(OC)c(OC)c(OC)c4)n3)C2)c1 (stereo not drawn) [GSK1379763]	49%
Cn1cc(-c2ccc3c(c2)CCN3C(=O)Cc2cccc(F)c2)c2c(N)ncnc21 [GSK2603358]	5%
CC(=O)N1CCN(c2ccc(Nc3nccc(-c4sc(C(C)C)nc4-c4cccc(NS(=O)(=O)c5cccc(Cl)c5)c4)n3)cn2)CC1 [GSK1660437]	0%
CN(C)Cc1ccc(-c2ccc3c(Nc4ccc(Oc5ccccn5)cc4)ccnc3c2)o1 [GW567148]	0%
